# Screening results as filed in PubChem.
# Sm TGR block = inhibitors of Schistosoma mansoni thioredoxin glutathione reductase. Q962Y6. purified TGR, DTNB reduction, TNB absorbance 405 nm. Potency, µM (series often up to 114 µM), inactives show at the highest dose activity change, negative = inhibition, most hits filed as inhibitors. actives 3% (n = 360,000). AID 485364; also: potency is read from the fitted curve at half-maximal effect; % is scaled to controls: 0 for no effect and ±100 for the full control effect; nearly all actives have a fitted effect of over 60% in size
#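 Kinetic colorimetric format: TGR-catalysed, NADPH-driven DTNB reduction monitored via TNB absorbance. Enzyme dispensed at 20 nM; compound exposure 15 min at room temperature before reaction start.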
# HCV inh = blocks hepatitis C virus | actives 3.4% (n = 340,000) | Huh7.5.1 HCVcc-Cre infection, luciferase reporter, 44 h | AID 651820 | Potency, µM (series often up to 41.8 µM), inactives show at the highest dose activity change, negative = inhibition, hits mostly inhibitors; also: potency is read from the fitted curve at half-maximal effect; % is scaled to controls: 0 for no effect and ±100 for the full control effect
#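 Infectious HCV cell culture screen: compound-treated cells (1,000/well, pre-plated 4 h) are infected with HCVcc-Cre at roughly 0.5 moi and grown 44 h. Infection is quantified by luciferase signal after 15 min substrate incubation at room temperature.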
# HCMV antiviral = human cytomegalovirus inhibition | HFF cells, HCMV-luciferase reporter, 72 h; hits give low values | activity change, negative = inhibition, % at 57.5 µM | actives 4.5% (n = 410,000) | AID 1259415; in the data active = activity change below about -60%; inconclusive = no clear call, values can overlap the other calls; inactive = above about -39%; also: % is scaled to controls: 0 for no effect and ±100 for the full control effect
#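 Two compound doses tested in HFFs infected with HCMV-luciferase, MOI 1 PFU/cell, 72 h at 37C. Lysate luminescence read with OneGlo; data normalized against buffer-only and 10uM Salinomycin inhibitor controls.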
# SARS PLP yeast = blocks SARS-CoV papain-like protease in a yeast assay. S. cerevisiae expressing SARS-CoV PLpro, growth rescue. Potency, µM (doses to about 32.9 µM), without a hit: top-dose activity, positive = growth rescue, most hits filed as activators. actives 0.19% (n = 330,000). AID 485353; calls by dose curve; also: potency is read from the fitted curve at half-maximal effect; 0% is about no effect; nearly all actives have a fitted effect of over 55% in size
# Pf growth 48h = inhibits P. falciparum growth in the first generation, 48 h; P. falciparum luciferase growth in erythrocytes, 48 h; Potency, µM (top dose mostly 28.7 µM), for inactives: top-dose activity change, negative = inhibition, hits mostly inhibitors; actives 5.9% (n = 310,000); AID 504832; also: potency is read from the fitted curve at half-maximal effect; % is scaled to controls: 0 for no effect and ±100 for the full control effect
#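 Compounds are pin-transferred into medium, infected erythrocytes (2% hematocrit, 0.1% parasitemia final) are added, and plates sit one parasite generation at 37 C in 5% CO2. Detection reagent is then added and luminescence measured.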
# Pf growth 96h = P. falciparum growth inhibition at 96 hour, primary screen for plastid delayed-death inhibitors | actives 6.9% (n = 320,000) | AID 504834 | P. falciparum luciferase reporter growth, 96 h | Potency, µM (highest dose often 28.7 µM), for inactives: at the top dose activity change, negative = inhibition, most hits filed as inhibitors; also: potency is read from the fitted curve at half-maximal effect; % is scaled to controls: 0 for no effect and ±100 for the full control effect
#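 P. falciparum expressing integrated firefly luciferase grown in erythrocytes (2% hematocrit, 0.05% parasitemia final) with compounds for 96 hours at 37 C, 5% CO2. Growth inhibition read as loss of luminescence after adding luciferase detection reagent.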
# * hit, by the source's call; ? = inconclusive; . = not tested or not shown; [ ] = dose if it differs, or a comment. Only some compounds are listed: those with a hit (about 15% of all), similar ones and a draw of the others. Unless noted, calls follow the shape of the dose curve; as a rule, active = well fitted curve in the direction sought with a large enough effect; inconclusive = small, poorly fitted or top-dose-only effect, or another doubt; inactive = no such curve, though single readings can be large; an effect the other way counts as inactive or inconclusive.
SMILES,Sm TGR block,HCV inh,HCMV antiviral,SARS PLP yeast,Pf growth 48h,Pf growth 96h
CSCCC(NC(=O)c1ccco1)C(=O)NCC(C)(C)N1CCOCC1 (centres undefined),4%,?,?,1%,1%,4%
CC1Sc2ccc(S(=O)(=O)N3CCC(C(N)=O)CC3)cc2NC1=O (centres undefined),-1%,24%,-26,-16%,12%,?
CO/N=C(\CCC(=O)O)c1cccs1,0%,7%,-6,0%,-1%,15%
Cc1csc(NC(=O)C2CCCN(S(=O)(=O)c3cccnc3)C2)n1 (centres undefined),0%,2%,-7,0%,.,9%
Cc1c(Br)c([N+](=O)[O-])nn1CCCC(=O)NC(C)c1ccccc1 (centres undefined),3%,-3%,-9,-1%,2%,?
COc1ccc(CCNC(=O)CC2C(=O)NCCN2CC(C)(C)C)cc1 (centres undefined),?,8%,22,-1%,-14%,-15%
CN(C)C(=O)C12CCC(C)(c3nc4ccccc4nc31)C2(C)C (centres undefined),-5%,5%,23,2%,-26%,2.6µM*
c1ccc(C(c2ccccc2)c2noc(CN3CCN(C4CCCC4)CC3)n2)cc1,-8%,-9%,7,-2%,?,-16%
COCCNC(=O)C1(C)CCCN(C(=O)c2cccc(Cl)c2)C1 (centres undefined),.,.,10,.,.,.
COc1cc(C2Nc3c(F)cccc3C3C=CCC32)cc(Br)c1OC (centres undefined),20µM*,1%,-14,-1%,9.3µM*,4%
Nc1nc(SCC(=O)NCC2CCCO2)[nH]c(=O)c1NC(=O)c1ccc(F)c(F)c1 (centres undefined),1%,7%,-7,-1%,1%,17µM*
C=CCOc1ccc(CN(C)C(=O)CNC(=O)c2ccc(-c3ccccc3)cc2)cc1,-8%,11µM*,-81*,0%,13µM*,-29%
COc1ccc(N2CCN(C(=O)Cc3ccc(Cl)cc3)CC2)cc1,-15%,-27%,-22,-5%,-10%,89%
O=C(Cn1cc(SCc2ccc(C(F)(F)F)cc2)c2ccccc21)N1CCCC1,7%,.,-23,.,.,.
c1cc[n+](CCC[n+]2ccccc2)cc1,?,-8%,-102*,0%,20%,16%
COc1ccc(CCNC[C@@H](O)c2ccc(O)cc2)cc1OC,.,.,.,.,-9%,-36%
COc1ccc(-c2ccc(OC)c([C@H]3[C@@H]4C=CCC[C@@]4(C)C(=O)N3Cc3ccccc3)c2)cc1OC,-20%,-12%[8.37 µM],27,-4%,8.3µM*,12µM*
CCOc1ccc(Nc2n[nH]c(=S)s2)cc1,2%,-6%,66,-10%,?,2.9µM*
CCc1cc(C(=O)Nc2ccc(S(=O)(=O)NC3=NCCCCC3)cc2)sc1C,1%,?,-13,-3%,?,4.1µM*
COC(=O)CC1C(=O)NCCN1C(=O)c1cc(OC)c(OC)cc1OC (centres undefined),6%,12%,20,1%,?,-5%
COc1ccc(-c2nc(S(=O)(=O)c3ccc(C)cc3)c(N3CCCCC3)o2)cc1,10µM*,.,-7,.,.,.
CCCCOc1ccc(C(=O)N2CCNC(=O)C2)cc1,6%,9%,-4,-1%,37%,28%
Cc1ccc(C)c(N2CCN(C(=O)c3ccc(CSc4nc5ccncc5[nH]4)cc3)CC2)c1,-9%,?,?,-13%,?,-30%
Cc1ccc(Nc2nc(NCCO)nc3c2cnn3C)cc1Cl,18%,13µM*,46,-3%,-23%,?
C[C@]12CC[C@H](O)C[C@H]1CC[C@@H]1[C@@H]2C[C@@H](O)[C@]2(C)[C@@H](C3=CC(=O)OC3)CC[C@]12O,6%,0.56µM*,-100*,.,-5%,-7%
Cc1ccc(S(=O)(=O)NCC(c2cccnc2)N2CCOCC2)cc1 (centres undefined),-4%,3%,-79*,1%,14%,-1%
